Assay outcomes deposited in PubChem by National Center for Advancing Translational Sciences (NCATS).
SMN2 splice enh: qHTS Assay for Enhancers of SMN2 Splice Variant Expression; HEK293 SMN2-luciferase splicing reporter, luminescence, 30-36 h; Potency, µM (doses to about 46.1 µM), for inactives: top-dose activity change, positive = activation, hits mostly activators; 210,000 tested, 2.8% active; AID 1458, 2008; further: % of control where 0% means no effect; nearly all actives have a fitted effect of over 55% in size
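HEK293 cells carry an SMN2 minigene-luciferase reporter in which exon 7 inclusion puts luciferase in frame. Cells were seeded at 2000 cells/well, attached for 10-12 hours, then exposed to compounds for 30-36 hours at 37C before ONE-Glo luminescence.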
NPC1 prom act: qHTS Assay for NPC1 Promoter Activators. 320,000 tested, 2.4% active. Potency, µM (titrated, usually from 9.22 µM), inactives show at the top dose activation, hits mostly activators. Huh7 NPC1 promoter luciferase reporter, 24 h; further: % of control where 0% means no effect; nearly all actives have a fitted effect of over 60% in size
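Quantitative HTS used a cell-based reporter: Huh7 cells stably bearing the NPC1 promoter upstream of luciferase were treated with compounds for 24 h, and promoter activation was read as luminescence.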
ELG1 genotox: qHTS screen for small molecules that induce genotoxicity in human embryonic kidney (HEK293T) cells expressing luciferase-tagged ELG1 | AID 504466, 2011 | 330,000 tested, 1.3% active | Potency, µM (titrated, usually from 46 µM), inactives show top-dose activity change, positive = activation, most hits filed as activators | HEK293T ELG1-luciferase reporter, luminescence, 16 h; further: % of control where 0% means no effect; nearly all actives have a fitted effect of over 60% in size
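ELG1-luciferase HEK293T cells, 2,000/well; compound pinned in; 16 hr, 37 °C, 5% CO2; ONE-Glo, 30 min RT; luminescence on CCD imager.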
Rab9 prom act: qHTS Assay for Rab9 Promoter Activators; 320,000 tested, 2.8% active; Huh7 Rab9 promoter-luciferase reporter, luminescence, 24 h; Potency, µM (titrated, usually from 9.22 µM), without a hit: at the top dose activation, negative = inhibition, hits mostly activators; further: % of control where 0% means no effect; nearly all actives have a fitted effect of over 60% in size
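Promoter activation is measured as luciferase luminescence in Huh7 cells stably transfected with a Rab9 promoter–luciferase construct, following 24 h compound exposure at 37 °C and 10 min reagent incubation at ambient temperature.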
FLuc counter: qHTS profiling assay for firefly luciferase inhibitor/activator using purifed enzyme and Km concentrations of substrates (counterscreen for miR-21 project). Luciferin 4-monooxygenase (Photinus pyralis), P08659. purified FLuc, Km substrates, luminescence inhibition. Potency, µM (highest dose often 57.5 µM), inactives show top-dose activity change, negative = inhibition, actives largely listed as inhibitors. 360,000 tested, 6.9% active;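 further: plate controls were vehicle for no effect and reference inhibitor for full effect; nearly all actives have a fitted effect of over 55% in size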
Target sequence (P08659 whole entry, looked up): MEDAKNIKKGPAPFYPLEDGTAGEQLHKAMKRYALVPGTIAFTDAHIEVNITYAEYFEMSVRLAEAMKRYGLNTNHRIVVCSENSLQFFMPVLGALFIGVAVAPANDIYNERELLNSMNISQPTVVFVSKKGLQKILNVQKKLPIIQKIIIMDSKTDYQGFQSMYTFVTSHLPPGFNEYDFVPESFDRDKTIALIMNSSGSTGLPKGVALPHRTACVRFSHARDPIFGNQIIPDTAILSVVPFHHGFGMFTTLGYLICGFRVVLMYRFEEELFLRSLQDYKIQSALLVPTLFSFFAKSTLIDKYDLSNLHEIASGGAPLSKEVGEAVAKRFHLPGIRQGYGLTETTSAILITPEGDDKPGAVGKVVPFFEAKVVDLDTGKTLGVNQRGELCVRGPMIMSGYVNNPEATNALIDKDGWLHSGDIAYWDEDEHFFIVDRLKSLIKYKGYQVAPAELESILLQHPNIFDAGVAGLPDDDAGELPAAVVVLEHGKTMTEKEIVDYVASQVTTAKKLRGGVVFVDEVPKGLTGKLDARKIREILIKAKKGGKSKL
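Purified P. pyralis luciferase, 10 nM final, with Km-level 10 uM D-luciferin and 10 uM ATP in 50 mM Tris acetate pH 7.5, 10 mM Mg acetate, 0.01% Tween-20, 0.05% BSA; 6-point qHTS titration about 60 µM downward; luminescence read.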
Luc counter: Counterscreen for Luciferase (Kinase-Glo TM) Inhibition | Potency, µM (titrated, usually from 38.3 µM), inactives show at the top dose activity change, negative = inhibition, actives largely listed as inhibitors | Luciferin 4-monooxygenase (Photuris pensylvanica), Q27757 | 200,000 tested, 0.28% active | AID 1379, 2008 | Kinase-Glo luciferase, ATP luminescence, 8 min; further: on the % scale 0 is the no-effect control and ±100 the full control effect; nearly all actives have a fitted effect of over 60% in size
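Compounds were added to a substrate mix at pH 7.2 (50 mM imidazole, 10 uM ATP, within the enzyme's linear range), followed by Kinase-Glo detection reagent; luminescence was measured after 8 minutes at ambient temperature.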
The depositor's hits bear a star; ? = inconclusive; . = no result shown; [ ] = dose if it differs, or a comment. The list is not random: actives were taken first. Their share in the collection is about 7.4%. The call rests on the fitted dose curve; in most records, active means well fitted curve in the direction sought with a large enough effect; inconclusive means small, poorly fitted or top-dose-only effect, or another doubt; inactive means no such curve, though single readings can be large; an effect the other way counts as inactive or inconclusive. Potency means the concentration at half of the fitted maximal effect.

SMILES	SMN2 splice enh	NPC1 prom act	ELG1 genotox	Rab9 prom act	FLuc counter	Luc counter
COc1ccc(NC(=O)CC2Oc3ccc(C)cc3NC2=O)cc1Cl (stereo not given)	4%	.	.	.	-6%	.
CC(NC(=O)c1ccc(Nc2nc3ccccc3n3nnnc23)cc1)c1ccccc1 (stereo not given)	18%	.	.	.	-2%	.
CCOC(=O)c1sc(=NC(=O)/C=C/c2ccccc2)n(C)c1C	30%	?	15%	1.6µM*	-7%	4%
O=C(NC(=S)NNC(=O)c1ccccc1O)c1ccc(F)cc1	.	0%	2%	3%	27µM*	.
COc1ccc2c(c1)OC(=O)CC2c1ccc2c(c1)OCO2 (stereo not given)	.	.	.	.	.	4%[39.9 µM]
CC(=O)Nc1ccc(NC(=O)c2cc(-c3cc(C)c(C)cc3O)n[nH]2)cc1	.	11%	-15%	23%	-13%	.
O=C(O)C(Sc1ccc(Cl)cc1)Sc1ccc(Cl)cc1	-9%[9.22 µM]	.	.	.	.	-11%[7.66 µM]
CCC(=O)Nc1ccc(C(=O)NNC(=O)c2cccs2)cc1	2%	1%	6%	2%	4%	3%
N/C(=N\OC(=O)C12CC3CC(CC(C3)C1)C2)c1ccccc1	1%	16%	11%	1%	4.8µM*	-5%
CCCCC(CC)c1nnc(NC(=O)c2cccs2)s1 (stereo not given)	.	-6%	-8%	-11%	?	2%
O=C(CSc1nc2ccccc2[nH]1)N1CCCCC1	10µM*	?	8.2µM*	3.5µM*	21µM*	4%
COc1cccc(C(=O)Nc2ccc(NC(=O)c3ccco3)nc2)c1	?	?	19%	4.5µM*	21µM*	-7%
CCCc1cc(=O)[nH]c(Nc2ccccc2O)n1	9%	.	.	.	2%	.
Cc1ccc(CN2CCc3nc(N4CCN(C)CC4)ncc3C2)s1	.	.	.	.	0%	.
Cc1cc(C)c2oc(-c3cccc(NC(=O)COc4ccc([N+](=O)[O-])cc4)c3)nc2c1	-11%	.	.	.	1%	.
N#Cc1ccccc1NC(=S)NC(=O)c1cccs1	.	-1%	16%	8%	8.5µM*	.
COc1ccc(NC(=O)C2CCN(C3=NS(=O)(=O)C(c4ccc(C)c(C)c4)=C3C)CC2)cc1OC	.	.	.	.	1%	.
Cc1ccc(NC(=O)c2ccc3c(c2)OCCO3)cc1C	.	0.63µM*	?	0.32µM*	0.27µM*	.
O=C(Cn1ncc2c3ccccc3n(Cc3cccc(Cl)c3)c2c1=O)NC1CCCCCC1	7%	.	.	.	-4%	.
Cc1nnc(NC(=O)c2ccc(-c3ccc(Cl)cc3)o2)s1	.	0%	4%	8%	-14%	.
CCn1c(=O)c2cc(C(=O)N3CCN(c4cccc(OC)c4)CC3)sc2c2ccccc21	-35%	.	.	.	-4%	.
O=C(Nc1cccc(Cl)c1)Nc1ccc2c(c1)OCO2	10µM*	2.5µM*	15%	1.6µM*	6.7µM*	-1%
C/C(=N/OCC(=O)Nc1ccccc1)c1cccs1	-17%	?	?	?	9.5µM*	-2%
Cc1cc(NCCN2CCOCC2)n2ncc(-c3ccccc3)c2n1	14µM*	0.71µM*	8.2µM*	1.6µM*	7.6µM*	10%
C/C(=N/NS(=O)(=O)c1ccccc1)c1ccc(Cl)cc1	-16%	0%	-3%	-3%	2%	-1%
SMILES	SMN2 splice enh	NPC1 prom act	ELG1 genotox	Rab9 prom act	FLuc counter	Luc counter
COc1cc(C)ccc1OCc1cc(C(=O)NCc2ccncc2)no1	.	2.8µM*	18µM*	2µM*	12µM*	.
NS(=O)(=O)c1ccc2nc(NC(=O)Nc3ccccc3F)sc2c1	.	0.5µM*	3.3µM*	0.4µM*	1.3µM*	.
Cc1nn(-c2ccccc2)c(N)c1N=Nc1cccc(S(=O)(=O)N2CCOCC2)c1	.	-8%	-3%	-6%	?	.
O=C(COCc1cc(-c2ccc(F)cc2)on1)Nc1cc(F)ccc1F	.	.	.	.	6%	.
COc1ccc(N(Cc2ccccc2)C(=O)c2nc(S(C)(=O)=O)ncc2Cl)cc1	-97%	.	.	.	-17%	.
Cc1nc(NC(=O)c2cccc(-c3cc4ccccc4oc3=O)c2)ccc1Br	?	?	9%	?	-20%	-1%
O=C(NCc1ccc2c(c1)OCO2)c1ccc(NC(=O)C2CCCO2)cc1 (stereo not given)	19%	-3%	1%	-5%	-4%	0%
C/C(=N\NC(=O)c1c[nH]c2ccccc12)c1ccccn1	24%	2.5µM*	?	?	11µM*	-7%
C(=C\c1cc(/C=C/c2ccccc2)ncn1)/c1ccccc1	-5%	7%	?	10%	12µM*	2%
COc1ccc(CCC(=O)Nc2cccc(Cl)c2)cc1	25%	-7%	-1%	2%	?	-3%
CN(C(=O)CSc1nnc(Nc2ccccc2F)s1)C1CCS(=O)(=O)C1 (stereo not given)	.	.	2%	.	.	.
Cc1csc2c(=O)sc(NC(=O)c3ccco3)nc12	.	4%	1%	-1%	?	.
CCCCN1C(=O)c2[nH]nc(-c3ccccc3O)c2C1c1ccc(OCc2ccccc2)cc1 (stereo not given)	0%	.	.	.	-3%	.
CCCC(=O)Nc1ccc(-c2nc3cc(C)c(C)cc3o2)cc1	11µM*	0.35µM*	?	0.35µM*	1.1µM*	-2%
COc1ccc(OC)c(NC(=O)c2c(NCc3ccc(N(C)C)cc3)sc3c2CCCC3)c1	.	.	.	.	2%	.
Cc1ccc(N(C)S(=O)(=O)c2ccc3[nH]c(=O)ccc3c2)cc1	.	.	.	.	8.5µM*	.
CCOc1ccc(NC(=O)/C(C=Nc2ccccc2)=C(\C)O)cc1	.	-2%	-9%	3%	12µM*	.
COc1cc(/C=N/Nc2nc3ccccc3o2)cc(OC)c1O	-6%	1%	15%	8%	15µM*	-1%
COC(=O)CSc1nc(N)c2c3c(sc2n1)CCCC3	.	1%	13%	5%	9.5µM*	.
Cc1nc(COc2ccccc2Cl)sc1-c1ccnc(N)n1	.	2%	3%	16%	11µM*	.
Cc1c(C(=O)N(C)c2ccccc2)sc2nc(-c3ccc(F)cc3)cn12	.	.	.	.	17µM*	.
O=C(O)c1cc(=O)[nH]c(SCc2ccccc2)n1	2%[9.22 µM]	.	.	.	.	-4%[7.66 µM]
CC(C)CNC(=S)NNC(=O)c1csc2c1CCC(C)C2 (stereo not given)	-14%	0%	-5%	4%	1%	0%
